Results taken from PubChem BioAssay AID651597 (National Center for Advancing Translational Sciences (NCATS), 2012).
Where “and” joins values, the source holds several entries; their conditions need not be identical. Equal values may be shown once. Hit rate of the full screen: of about 1,100 compounds, about 390 (35%) were called active. Inconclusive results (about 30%) are left out. The list shows a part of the results. A number with no mark means an inactive call. Calls follow the shape of the dose curve; as a rule, active = well fitted inhibition curve with a large enough effect; inconclusive = small, poorly fitted or top-dose-only effect; inactive = flat fitted curve, though single readings scatter.

Molecular target: Luciferin 4-monooxygenase (Photinus pyralis) (UniProt P08659)
Assay: qHTS of Nrf2 Activators: Hit Validation in Secondary FLuc Assay; also: nearly all actives have a fitted effect of over 65% in size
Details: firefly luciferase inhibition counter-screen, luminescence; series mostly up to 57.5 µM; activity, negative = inhibition: at the top concentration
Description: Many diseases have some form of oxidative stress injury and ties to inflammation, causing a host of problems for the patient. The antioxidant response element (ARE) plays an important role in alleviating the harmful effects of oxidative stress. The antioxidant response element (ARE) is a transcriptional regulatory element involved in the activation of genes coding for a number of antioxidant proteins and detoxifying enzymes. These enzymes work in concert to protect tissues from oxidative insults and chemical toxicities in human hepatocytes and immune cells. The protective effects of ARE activation are primarily triggered through Nrf2 (NF-E2-related factor) binding to and activating AREs. It is known that Nrf2 controls the production of over 250 antioxidant and detoxification proteins (Hu et al., 2006), thereby protecting tissues by increasing cellular antioxidant content and suppressing inflammatory signaling pathways. The transcription factor Nrf2 is a central link between oxidative chemicals, such as phenolic antioxidants and electrophilic compounds, and the activation of ARE. Nrf2 levels are constitutively low as a consequence of its interaction with Keap1, which targets its degradation (Zipper and Mulcahy, 2002). Electrophiles react with key cysteine residues in Keap1, releasing Nrf2 and allowing its translocation to the nucleus. Once within the nucleus, Nrf2 complexes with coactivators such as p300, and binds to the AREs to induce gene transcription of cytoprotective enzymes, resulting in the prevention of toxicity. Activation of Nrf2 protects tissues by increasing cellular antioxidant content and suppressing inflammatory signaling pathways. Identifying novel and potent Nrf2 activators by using the AREc32 cell line to detect ARE activation by small molecules will lead to the identification and development of probes to study protective pathways in multiple tissues. These specific probes are essential to study the ARE pathway, and eventually to determine whether this pathway does activate genes that could protect against a host of diseases, including cardiovascular diseases, obesity, diabetes, Alzheimer's, and Parkinson's disease.
This project's aim is to identify novel and potent Nrf2 activators by using the AREc32 cell line to detect ARE activation by small molecules, which will lead to the identification and development of probes to study the ARE pathway. In this counter assay, we aim to identify false positive as identified from this primary assay using an FLuc assay with an inhibiting read-out.
NIH Chemical Genomics Center [NCGC]
NIH Molecular Libraries Probe Centers Network [MLPCN]
Assay Submitter (PI): Curtis Klaassen, University of Kansas Medical Center
Assess whether an activator in the primary assay potentially causes such activation by inhibitor-induced stabilization of the firefly luciferase reporter enzyme by determining whether it inhibits firefly luciferase in the presence of Km concentrations of its substrates (ATP and D-luciferin).
% is scaled to controls: 0 for no effect and ±100 for the full control effect; potency is read from the fitted curve at half-maximal effect.

Structure (SMILES)	Potency	activity, negative = inhibition [%]
O=C(Nc1ccccc1[N+](=O)[O-])C1COc2ccccc2O1 (stereo not drawn)	3.01 µM (active)	
Cc1ccc(CNC(=O)c2sccc2-n2cccc2)cc1		-11.8
C(=Cc1cnnc2ccccc12)c1ccccc1	3.38 µM (active)	
COc1ccccc1NC(=O)c1cc(Cl)nc2ccccc12		-5.47
COC(=O)c1ccc2nc(-c3ccco3)c(Cc3ccccc3)n2c1	3.38 µM (active)	
Cc1c(C(=O)NCc2ccco2)oc2c(Cl)cccc12		-3.49
COc1ccccc1NC(=O)c1ncn(-c2ccccc2)n1	10.7 µM (active)	
O=C(Nc1c(Br)cc2c(c1Br)Cc1ccccc1-2)C(F)(F)F		-22.6
COC(=O)c1c(NC(=O)c2ccccc2)sc(C(N)=O)c1C		-0.933
O=C(Nc1cccc(/C=C/c2ccccn2)c1)c1ccc(-n2cncn2)cc1	2.13 µM (active)	
Fc1cccc(Cc2c(-c3ccco3)nc3ccc(Br)cn23)c1	5.36 µM (active)	
CCCc1nc([N+](=O)[O-])c(S(=O)(=O)c2ccccc2)n1CC(C)C		-3.37
Cc1cc(N/N=C/c2c(O)ccc3ccccc23)nc(-c2ccccc2O)n1	7.57 µM (active)	
O=C(Nc1cccnc1)C1(F)C(F)(F)C(F)(F)C(F)(F)C(F)(F)C1(F)F		-3.88
CCOc1ccccc1NS(=O)(=O)c1c(C(=O)OC)sc2cccc(F)c12		2.09
O=C1C(=Cc2cccc(Cl)c2)Cc2ccccc21	1.07 µM (active)	
COc1ccccc1C(=O)NCc1nc2cccnc2n1Cc1ccc(F)cc1		2.77

Structure (SMILES)	Potency	activity, negative = inhibition [%]
[O-][n+]1onc2c1CCc1c-2nn(-c2ccccc2Cl)[n+]1[O-]		7.06
CS(=O)(=O)Cc1nc2ccccc2oc1=O		0.923
O=C(NCc1ccccc1)c1c(Cl)nc(Cl)c(Cl)c1Cl		2.71
O=C(Nc1ccc(Br)c(Cl)c1)c1ccco1	5.36 µM (active)	
N#C/C(=C(/O)c1ccco1)c1nc2ccccc2s1	2.39 µM (active) and 2.69 µM (active)	
COc1ccc([N+](=O)[O-])cc1C1NN=C(c2ccccc2O)S1 (stereo not drawn)	8.49 µM (active)	
O=C(/C=C/c1ccco1)Nc1ccc(Cl)c(-c2nc3cc(Cl)ccc3o2)c1	10.7 µM (active)	
Cc1ccc(-c2nc3cccnc3s2)cc1NC(=O)c1ccco1	8.49 µM (active)	
Cc1cc(Br)ccc1NC(=O)CNC(=O)Cn1ncc(Cl)c(Cl)c1=O		-3.69
CCOc1ncccc1-c1nc(-c2cccs2)no1	15.1 µM (active)	
COc1ccc(N(CCCN2C(=O)c3cccc4cccc(c34)C2=O)C(=O)c2ccncc2)cc1		-1.09
O=C(Nc1nc2ccsc2c(=O)s1)c1ccco1	10.7 µM (active)	
CCOC(=O)c1ccccc1N/C=C/C(=O)c1ccccc1	10.7 µM (active)	
c1ccc(CNc2nc(NCc3ccco3)nc(N3CCOCC3)n2)cc1		5.72
Cc1ccc(C)c(NC(=O)COC(=O)c2cc(=O)c3ccccc3o2)c1		-12
O=C(COc1cccnc1[N+](=O)[O-])Nc1cccc2ccccc12		2.44
